Activity calls are given as the source filed them. The rule behind the calls is not given here.

This assay can be described thus: inhibition of Brca1/Bard1 split-luciferase complementation, confirmation, counter-screen for Mdm2/MdmX interaction inhibitor project, luminescence, single concentration (AID 504668). Particulars: Brca1/Bard1 bimolecular luciferase complementation counterscreen, at 8 µM, active compounds read high. (A counterscreen serves to expose hits that act by an unwanted route or on another target.)
By inhibition is commonly meant the drop in the measured response relative to a control, in per cent. With `COc1ccc2c(C(=O)CCl)c[nH]c2c1`, the inhibition is 24.1% (active).
Regarding `CC(C)(C)C(=O)NC(=S)NNC(=O)c1ccc(-c2ccccc2)cc1`, the inhibition was 28.9% (active).
On to `O=C(c1ccc(S(=O)(=O)c2ccc(F)cc2)c([N+](=O)[O-])c1)N1CCCCCC1`, for which the inhibition was 30.1% (active).
On to `O=C1[C@H]2[C@@H](c3ccc(F)cc3)N3C(=O)N(c4ccc(Br)cc4)C(=O)[C@@]3(Cc3ccc(Cl)cc3)[C@H]2C(=O)N1C1CCCCC1`, for which the inhibition is 27.8% (active).
With `Cc1ccc(NC(=O)c2cc3ccccc3oc2=O)cc1S(=O)(=O)N(C)C` the figure was 25.9% (active); with `C=CCn1c(O)c(N=NC(=S)Nc2cccc(C)c2)c2ccccc21`, 33.1% (active).
For the molecule `COc1cc([C@@H]2c3cc4c(cc3[C@@H](O[C@@H]3O[C@@H]5CO[C@@H](C)O[C@H]5[C@H](O)[C@H]3O)[C@H]3COC(=O)[C@H]23)OCO4)cc(OC)c1O`, the inhibition is 31.6% (active).
For `O=C1c2ccccc2NC(c2ccc(-c3ccc(Br)cc3)o2)N1O` (stereo not given), the inhibition was 31% (active).
`N=c1ccn2c(n1)OC1C(O)C(CO)OC12` (stereo not given): the inhibition was 45.7% (active).
The value for `O=C(Oc1c(Cl)cc(Cl)c2cccnc12)c1cccs1` was 32.1% (active).
The value for `COc1ccc(N=Nc2ccc(O)c3ncccc23)cc1` was 31.7% (active); that for `Cc1cccc(NC(=O)[C@H](Cc2c[nH]c3ccccc23)NC(=O)[C@@H]2Cc3ccccc3CN2)c1` was 26.6% (active); that for `Cc1ccn2c(Nc3ccccc3C)c(-c3ccccn3)nc2c1` was 31.7% (active).
As to `N=c1n(CCO)c2ccccc2n1CCOc1ccc(Cl)cc1Cl`, the inhibition is 25.4% (active).
`C=CCc1cccc(/C=N/NC(=O)c2ccc3nc[nH]c3c2)c1O`: the inhibition is 26.2% (active).
On to `Cc1ccc(C(C)C)c(OCc2nn(CC(=O)c3ccc(Cl)cc3)c3[n+]2CCCCC3)c1`, for which the inhibition is 25% (active).
Consider `COc1cccc(-c2sc3ccc(OC)cc3c2-c2ccc(OCCN3CCCC3)cc2)c1`, for which the inhibition was 27.8% (active).
The value for `Cc1cccc(NC(=S)N(CCCN2CCCC2)Cc2cccn2Cc2ccc(Cl)cc2)c1` was 23.4% (active); that for `CC(C)CCNC(=O)C(c1ccncc1)N(Cc1cccs1)C(=O)Cn1nnc(-c2ccc(F)cc2)n1` (stereo not given) was 26.3% (active); that for `Brc1ccc2ncnc(Nc3ccc(N4CCOCC4)cc3)c2c1` was 25.5% (active).
With `CC(=O)NC(=S)Nc1ccc(NC(=S)NC(=O)/C=C/c2ccco2)cc1` the figure was 35% (active).
Regarding `CCN(CC)CCCNC(=O)c1ccc2c(Cl)c3c(nc2c1)CCCC3`, the inhibition is 30.8% (active).
`O=C(NNc1c2ccccc2nc2ccccc12)C(O)c1ccccc1` (stereo not given): the inhibition is 34.4% (active).
In the case of `CC1(C)Cc2c(sc(NC(=O)c3ccc(C(=O)c4ccccc4)cc3)c2C(N)=O)C(C)(C)N1`, the inhibition was 34.2% (active).
On to `CCN1CCN(CCCNC(=O)c2ccc(/C=C3/Sc4ccccc4N(Cc4ccccc4F)C3=O)cc2)CC1`, for which the inhibition is 24.1% (active).
In the case of `C/C(=N\NC(=O)c1nnn(-c2nonc2N)c1CN1CCc2ccccc21)c1ccccc1O`, the inhibition is 31.1% (active).
On to `Nc1nonc1-n1nnc(C(=O)N/N=C/c2cc(Cl)ccc2O)c1CN1CCCCCC1`, for which the inhibition was 32.2% (active).
For `CCOC(=O)/C=C/C(=O)Nc1ccc(Oc2ccccc2)cc1`, the inhibition is 24.1% (active).
In the case of `CCC(=O)NC(c1cccs1)c1ccc2cccnc2c1O` (stereo not given), the inhibition was 23.3% (active).
Regarding `Cc1ccc(/C=C/C(O)=C2/C(=O)N(C)C3(C)CC2c2ccccc2O3)cc1` (stereo not given), the inhibition is 30.1% (active).
With `Oc1ccc(CN2CCc3ccccc3C2)c2cccnc12` the figure was 24.4% (active); with `Oc1ccc(CNc2ccccc2F)c2cccnc12`, 30.8% (active).
Take `CCN(CC)S(=O)(=O)c1cc(OC)ccc1N=Nc1ccc(O)c2ncccc12`: the inhibition is 35.8% (active).
`Cc1ccc(C(c2cc(Cl)c3cccnc3c2O)N2CCN(C)CC2)cc1` (stereo not given): the inhibition was 32.5% (active).
Turning to `COc1ccc(-c2cc(C(=O)NNC3=NCCC3)c3c(C)nn(-c4ccccc4)c3n2)cc1`, the inhibition is 34.3% (active).
With `Cc1cccc(NC(c2ccc(C)s2)c2ccc3ccc(C)nc3c2O)n1` (stereo not given) the figure was 23.7% (active); with `COc1ccc([N+](=O)[O-])cc1NC(=S)NC(NC(=O)C(c1ccccc1)c1ccccc1)C(Cl)(Cl)Cl` (stereo not given), 29.2% (active); with `C/C(=N\NC(=O)c1ccc(Cl)c(Cl)c1)c1ccccn1`, 25.9% (active).
Regarding `CCN(CC)c1ccc(/C=N/NC(=O)c2c(Cl)cnn2C)c(O)c1`, the inhibition was 26.9% (active).
As to `O=C(COc1ccc([N+](=O)[O-])cc1)Nc1nc(-c2ccccn2)cs1`, the inhibition was 35.6% (active).

For the origin of these results see PubChem BioAssay.
